Test [1] has as its target RAF proto-oncogene serine/threonine-protein kinase (Homo sapiens) (UniProt P04049). The settings on record: at 1 µM.
Test [2] deals with Mast/stem cell growth factor receptor Kit (Homo sapiens) (UniProt P10721). The settings on record: at 1 µM.
Test [3] has the same target. The settings on record: at 10 µM.

RAF proto-oncogene serine/threonine-protein kinase (Homo sapiens), sequence (P04049 whole entry): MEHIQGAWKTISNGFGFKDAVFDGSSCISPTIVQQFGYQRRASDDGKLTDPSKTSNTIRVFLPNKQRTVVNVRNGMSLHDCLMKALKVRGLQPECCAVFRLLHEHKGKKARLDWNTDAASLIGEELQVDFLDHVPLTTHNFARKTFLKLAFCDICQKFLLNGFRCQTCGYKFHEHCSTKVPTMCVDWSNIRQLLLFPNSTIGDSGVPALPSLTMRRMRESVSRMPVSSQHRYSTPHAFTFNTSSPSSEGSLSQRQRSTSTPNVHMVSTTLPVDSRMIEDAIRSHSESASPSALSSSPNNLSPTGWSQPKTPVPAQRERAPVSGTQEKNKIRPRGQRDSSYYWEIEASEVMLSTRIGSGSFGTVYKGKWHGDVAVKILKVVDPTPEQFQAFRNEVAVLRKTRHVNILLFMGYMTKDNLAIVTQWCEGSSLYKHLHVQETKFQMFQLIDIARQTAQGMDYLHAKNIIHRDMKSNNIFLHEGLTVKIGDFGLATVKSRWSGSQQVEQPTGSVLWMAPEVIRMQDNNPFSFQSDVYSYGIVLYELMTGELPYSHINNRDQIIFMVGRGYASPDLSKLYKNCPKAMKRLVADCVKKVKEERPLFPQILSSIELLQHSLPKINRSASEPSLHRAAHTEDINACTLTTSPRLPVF
Mast/stem cell growth factor receptor Kit (Homo sapiens), sequence (P10721 whole entry): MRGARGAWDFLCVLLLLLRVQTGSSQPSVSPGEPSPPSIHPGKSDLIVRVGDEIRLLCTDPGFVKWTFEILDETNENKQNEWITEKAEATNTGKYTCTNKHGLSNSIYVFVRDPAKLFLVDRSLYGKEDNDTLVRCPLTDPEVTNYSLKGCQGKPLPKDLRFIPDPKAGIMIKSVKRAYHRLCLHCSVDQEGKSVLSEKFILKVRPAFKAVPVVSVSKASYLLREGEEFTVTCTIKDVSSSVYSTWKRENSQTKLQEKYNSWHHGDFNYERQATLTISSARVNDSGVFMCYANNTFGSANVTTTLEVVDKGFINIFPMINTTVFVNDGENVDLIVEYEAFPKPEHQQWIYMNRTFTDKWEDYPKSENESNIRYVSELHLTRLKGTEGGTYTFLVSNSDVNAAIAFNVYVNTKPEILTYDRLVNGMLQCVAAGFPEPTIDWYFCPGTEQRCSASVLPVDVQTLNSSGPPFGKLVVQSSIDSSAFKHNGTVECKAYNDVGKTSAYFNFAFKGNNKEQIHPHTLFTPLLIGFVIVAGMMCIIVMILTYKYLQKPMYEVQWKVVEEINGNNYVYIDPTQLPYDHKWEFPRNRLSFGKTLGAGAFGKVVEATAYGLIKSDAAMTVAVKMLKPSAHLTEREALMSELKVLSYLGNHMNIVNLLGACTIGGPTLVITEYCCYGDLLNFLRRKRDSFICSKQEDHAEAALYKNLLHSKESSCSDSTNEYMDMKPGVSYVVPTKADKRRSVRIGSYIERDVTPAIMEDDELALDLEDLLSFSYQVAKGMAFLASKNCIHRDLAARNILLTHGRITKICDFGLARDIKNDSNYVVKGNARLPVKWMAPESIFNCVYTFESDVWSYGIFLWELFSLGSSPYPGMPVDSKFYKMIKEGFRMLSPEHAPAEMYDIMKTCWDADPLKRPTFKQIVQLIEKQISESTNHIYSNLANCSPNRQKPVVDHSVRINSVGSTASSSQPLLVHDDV

`CC(C)(C)c1cc(C=C(C#N)C#N)cc(Br)c1O`: the values for the residual activity in test [1], in test [2] and in test [3] were 99%, 113% and 102%, respectively.

Turning to `CN[C@@H]1C[C@H]2O[C@@](C)([C@@H]1OC)n1c3ccccc3c3c4c(c5c6ccccc6n2c5c31)C(=O)NC4`, in test [1], the residual activity is 109%.

The term residual activity denotes the signal under treatment as a percentage of the control signal.

Source of the values: ChEMBL document CHEMBL2218924, “A broad activity screen in support of a chemogenomic map for kinase signalling research and drug discovery” (Biochem J, 2013).
